Measurements as given in PubChem BioAssay AID1159580 (chemical genetic matrix, 2015).
In all, about 5,500 compounds went through this assay and about 2,000 (36%) were called active. About 18% were inconclusive and are not listed. Rule as the data show it: active = normalized growth mostly below about 0.91 (no sharp cut-off); inconclusive = no clear call, values can overlap the other calls; inactive = mostly above about 0.92. The list shows a part of the results.

Experiment: chemical genetic growth profiling, strain panel (AID 1159580);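 also: tested at 20 µM; growth read once vehicle control cultures reached saturation at 30 °C; 1 = growth at the plate median or of vehicle wells; lower values mean less growth of the strain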
Conditions: growth OD
[1] = S. cerevisiae deletion strains, locus YAL013W, strain DEP1, hits give low values
[2] = S. cerevisiae deletion strains, locus YMR307W, strain GAS1, hits give low values
[3] = S. cerevisiae deletion strains, locus YBR021W, strain FUR4, hits give low values
[4] = S. cerevisiae deletion strains, locus YBR229C, strain ROT2, hits give low values
[5] = S. cerevisiae deletion strains, locus YCL029C, strain bik1, hits give low values
[6] = S. cerevisiae deletion strains, locus YDL035C, strain GPR1, hits give low values
[7] = S. cerevisiae deletion strains, locus YDL074C, strain BRE1, hits give low values
[8] = S. cerevisiae deletion strains, locus YDL101C, strain DUN1, hits give low values
[9] = S. cerevisiae deletion strains, locus YDL134C, strain PPH21, hits give low values
[10] = S. cerevisiae deletion strains, locus YDL185W, strain tfp1, hits give low values
[11] = S. cerevisiae deletion strains, locus YDL192W, strain arf1, hits give low values
[12] = S. cerevisiae deletion strains, locus YDR101C, strain arx1, hits give low values
[13] = S. cerevisiae deletion strains, locus YDR162C, strain NBP2, hits give low values
[14] = S. cerevisiae deletion strains, locus YDR318W, strain mcm21, hits give low values
[15] = S. cerevisiae deletion strains, locus YDR388W, hits give low values
[16] = S. cerevisiae deletion strains, locus YDR502C, strain sam2, hits give low values
[17] = S. cerevisiae deletion strains, locus YEL061C, strain CIN8, hits give low values
[18] = S. cerevisiae deletion strains, locus YER110C, hits give low values
[19] = S. cerevisiae deletion strains, locus YER155C, strain BEM2, hits give low values
[20] = S. cerevisiae deletion strains, locus YER167W, strain BCK2, hits give low values
[21] = S. cerevisiae deletion strains, locus YGL078C, strain dbp3, hits give low values
[22] = S. cerevisiae deletion strains, locus YGL086W, strain mad1, hits give low values
[23] = S. cerevisiae deletion strains, locus YGL248W, strain PDE1, hits give low values
[24] = S. cerevisiae deletion strains, locus YGR135W, strain pre9, hits give low values
[25] = S. cerevisiae deletion strains, locus YGR252W, strain gcn5, hits give low values
[26] = S. cerevisiae deletion strains, locus YHR079C, strain IRE1 (second series), hits give low values
[27] = S. cerevisiae deletion strains, locus YHR094C, strain hxt1, hits give low values
[28] = S. cerevisiae deletion strains, locus YHR129C, strain ARP1, hits give low values
[29] = S. cerevisiae deletion strains, locus YHR200W, strain rpn10, hits give low values
[30] = S. cerevisiae deletion strains, locus YIL066C, strain RNR3, hits give low values
[31] = S. cerevisiae deletion strains, locus YIL073C, strain SPO22, hits give low values
[32] = S. cerevisiae deletion strains, locus YIL125W, strain kgd1, hits give low values
[33] = S. cerevisiae deletion strains, locus YIR030C, strain dcg1, hits give low values
[34] = S. cerevisiae deletion strains, locus YJL095W, strain BCK1, hits give low values
[35] = S. cerevisiae deletion strains, locus YJL134W, strain LCB3, hits give low values
[36] = S. cerevisiae deletion strains, locus YJL168C, strain set2, hits give low values
[37] = S. cerevisiae deletion strains, locus YJL187C, strain SWE1 (second series), hits give low values
[38] = S. cerevisiae deletion strains, locus YJR043C, strain POL32, hits give low values
[39] = S. cerevisiae deletion strains, locus YKL009W, strain mrt4, hits give low values
[40] = S. cerevisiae deletion strains, locus YKL068W, hits give low values
[41] = S. cerevisiae deletion strains, locus YKL085W, strain MDH1 (second series), hits give low values
[42] = S. cerevisiae deletion strains, locus YKL085W, strain MDH1, hits give low values
[43] = S. cerevisiae deletion strains, locus YKR001C, strain vps1, hits give low values
[44] = S. cerevisiae deletion strains, locus YLR039C, strain RIC1, hits give low values
[45] = S. cerevisiae deletion strains, locus YLR058C, strain SHM2, hits give low values
[46] = S. cerevisiae deletion strains, locus YLR102C, strain apc9, hits give low values
[47] = S. cerevisiae deletion strains, locus YLR262C, strain YPT6, hits give low values
[48] = S. cerevisiae deletion strains, locus YLR268W, strain sec22, hits give low values
[49] = S. cerevisiae deletion strains, locus YLR371W, strain rom2, hits give low values
[50] = S. cerevisiae deletion strains, locus YLR418C, strain cdc73, hits give low values
[51] = S. cerevisiae deletion strains, locus YML016C, strain PPZ1, hits give low values
[52] = S. cerevisiae deletion strains, locus YML032C, strain rad52, hits give low values
[53] = S. cerevisiae deletion strains, locus YML124C, strain tub3, hits give low values
[54] = S. cerevisiae deletion strains, locus YMR078C, strain ctf18, hits give low values
[55] = S. cerevisiae deletion strains, locus YMR223W, strain ubp8, hits give low values
[56] = S. cerevisiae deletion strains, locus YNL067W, strain RPL9B, hits give low values
[57] = S. cerevisiae deletion strains, locus YNL233W, strain BNI4, hits give low values
[58] = S. cerevisiae deletion strains, locus YNL250W, strain rad50, hits give low values
[59] = S. cerevisiae deletion strains, locus YNL271C, strain bni1, hits give low values
[60] = S. cerevisiae deletion strains, locus YNL298W, strain CLA4, hits give low values
[61] = S. cerevisiae deletion strains, locus YNL307C, strain MCK1, hits give low values
[62] = S. cerevisiae deletion strains, locus YNR052C, strain pop2, hits give low values
[63] = S. cerevisiae deletion strains, locus YOL006C, strain TOP1, hits give low values
[64] = S. cerevisiae deletion strains, locus YOL012C, strain htz1
[65] = S. cerevisiae deletion strains, locus YOL147C, strain pex11, hits give low values
[66] = S. cerevisiae deletion strains, locus YOR061W, strain CKA2, hits give low values
[67] = S. cerevisiae deletion strains, locus YOR069W, strain VPS5, hits give low values
[68] = S. cerevisiae deletion strains, locus YOR136W, strain idh2, hits give low values
[69] = S. cerevisiae deletion strains, locus YOR144C, strain elg1, hits give low values
[70] = S. cerevisiae deletion strains, locus YOR184W, strain ser1, hits give low values
[71] = S. cerevisiae deletion strains, locus YOR316C, strain cot1, hits give low values
[72] = S. cerevisiae deletion strains, locus YPR119W, strain clb2, hits give low values
[73] = S. cerevisiae deletion strains, locus YPR141C, strain kar3, hits give low values
[74] = S. cerevisiae deletion strains, locus YPR163C, strain tif3, hits give low values
[75] = S. cerevisiae deletion strains, locus YPR167C, strain met16, hits give low values
[76] = S. cerevisiae deletion strains, strain wtn01, hits give low values
[77] = S. cerevisiae deletion strains, locus YHR030C, strain SLT2, hits give low values

Measured: normalized growth

NC/C=C\C(=O)O
inactive: [1] 1 | S. cerevisiae deletion strains, locus YAL040C, strain CLN3, hits give low values 0.994 | S. cerevisiae deletion strains, locus YER002W, strain NOP16, hits give low values 1.01 | S. cerevisiae deletion strains, locus YGR229C, strain SMI1, hits give low values 1.02 | [2] 1 | S. cerevisiae deletion strains, locus YNL175C, strain NOP13, hits give low values 1 | S. cerevisiae deletion strains, locus YNL197C, strain WHI3, hits give low values 0.985 | S. cerevisiae deletion strains, locus YNL224C, strain SQS1, hits give low values 0.993 | S. cerevisiae deletion strains, locus YOR083W, strain WHI5 (second series), hits give low values 1.02

CCC(C)c1cnc(CC(C)C)c(=O)n1O (stereo not given)
inactive: [3] 1.01 | [4] 1.01 | [5] 1.02 | [7] 0.876 | [8] 1.02 | [9] 1.04 | [11] 0.933 | [12] 0.993 | [14] 1.03 | [15] 1.02 | [16] 0.967 | [18] 1.02 | [19] 1.01 | [20] 0.998 | [22] 0.946 | [23] 1.04 | S. cerevisiae deletion strains, locus YGR078C, strain PAC10, hits give low values 0.905 | [24] 0.977 | [25] 1.1 | [26] 1.02 | [27] 1.01 | [29] 0.961 | [30] 0.994 | [31] 1.18 | [33] 1.01 | [34] 0.981 | [35] 0.993 | [36] 1.02 | [37] 1.01 | [39] 0.936 | [43] 0.963 | [44] 0.771 | [45] 1.02 | [46] 1.02 | [47] 0.806 | [48] 1.01 | [49] 1.04 | [50] 0.991 | [51] 1.01 | [52] 1.01 | [53] 1.02 | [54] 1.01 | [55] 1.01 | [56] 0.955 | S. cerevisiae deletion strains, locus YNL153C, strain GIM3, hits give low values 0.881 | [57] 0.969 | [58] 0.906 | [61] 1.02 | [62] 1.03 | [63] 1.21 | [64] 0.477 | [65] 1 | [66] 0.997 | [67] 0.998 | [68] 1.03 | [69] 1.01 | [70] 0.957 | [71] 1.03 | [72] 1.01 | [74] 1.02 | [75] 1.01 | [76] 0.902
active: [6] 0.818 | [10] 0.231 | [13] 0.545 | [17] 0.846 | [21] 0.87 | [28] 0.894 | [32] 0.815 | [38] 0.645 | S. cerevisiae deletion strains, locus YJR075W, strain HOC1, hits give low values 0.837 | [40] 0.864 | [41] 0.771 | [42] 0.771 | [2] 0.534 | [59] 0.78 | [60] 0.708 | S. cerevisiae deletion strains, locus YNL322C, strain KRE1, hits give low values 0.579 | S. cerevisiae deletion strains, locus YPL055C, strain LGE1, hits give low values 0.548 | S. cerevisiae deletion strains, locus YPL241C, strain CIN2, hits give low values 0.717 | [73] 0.844 | S. cerevisiae strains, strain wild type, hits give low values 0.275

CC(C)c1c(CN(C)C(C)Cc2ccccc2)n(C)n(-c2ccccc2)c1=O (stereo not given)
inactive: [77] 0.997 | S. cerevisiae deletion strains, locus YHR079C, strain IRE1, hits give low values 1.01 | [34] 0.992 | S. cerevisiae deletion strains, locus YJR066W, strain TOR1, hits give low values 0.938 | S. cerevisiae deletion strains, locus YLR113W, strain HOG1, hits give low values 1.01 | S. cerevisiae deletion strains, locus YNL183C, strain NPR1, hits give low values 0.935 | S. cerevisiae deletion strains, locus YOR231W, strain MKK1, hits give low values 1 | S. cerevisiae deletion strains, locus YPL256C, strain CLN2, hits give low values 0.971

C=C1CCC(=O)C(C)CCC2C1CC2(C)C (stereo not given)
active: [43] 0.864
inactive: [1] 1.01 | [3] 1 | [4] 1.02 | [5] 0.993 | [6] 1 | [7] 1 | [8] 1.03 | [9] 1.03 | [10] 1 | [11] 0.972 | [12] 0.987 | S. cerevisiae deletion strains, locus YDR150W, strain NUM1, hits give low values 1.02 | [13] 1.06 | [14] 0.998 | [15] 0.997 | [16] 1 | [17] 1.01 | [18] 0.99 | [19] 1.02 | [20] 1.01 | [21] 0.995 | [22] 0.986 | [23] 1.03 | [24] 1.01 | [25] 1 | [77] 1.02 | [26] 0.984 | [27] 0.996 | [28] 1.02 | [29] 0.995 | [30] 1.02 | [31] 0.971 | [32] 0.987 | [33] 0.998 | [34] 1.02 | [35] 1.02 | [36] 1.01 | [37] 1.03 | [38] 1.03 | [39] 0.976 | [40] 1.01 | [41] 0.99 | [42] 0.99 | [44] 1.01 | [45] 1.02 | [46] 0.994 | [47] 1.03 | [48] 0.985 | S. cerevisiae deletion strains, locus YLR330W, strain CHS5, hits give low values 1.02 | S. cerevisiae deletion strains, locus YLR342W, strain FKS1 (second series), hits give low values 1.01 | [49] 0.994 | [50] 1.01 | [51] 1.02 | [52] 0.997 | [53] 0.995 | [54] 1 | [55] 1.01 | S. cerevisiae deletion strains, locus YMR263W, strain SAP30, hits give low values 1.03 | [2] 1.08 | [56] 1.02 | [57] 1.03 | [58] 1.01 | [59] 0.999 | [60] 1.03 | [61] 0.995 | [62] 0.989 | [63] 1.03 | [64] 0.879 | [65] 0.987 | [66] 1.02 | [67] 1.02 | [68] 0.991 | [69] 0.987 | [70] 0.977 | [71] 0.998 | [72] 0.983 | [73] 0.994 | [74] 0.997 | [75] 0.99 | [76] 0.966
